# Laboratory results published in paper PMC4336329 (PLoS ONE, 2015).
# Out of some 310,000 compounds screened, about 2,200 (0.71%) showed an effect of 50% or more. Effects have a minus sign here. This is one part of a sample in which strong results are shown more often than they occur.
# Molecular target: human ether-à-go-go-related gene (hERG) potassium channel (human, UniProt Q12809)
# Test: primary screen, population patch clamp on CHO cells stably expressing hERG; higher = less effect of the substance
# Chain of human ether-à-go-go-related gene (hERG) potassium channel (Q12809 whole entry, looked up): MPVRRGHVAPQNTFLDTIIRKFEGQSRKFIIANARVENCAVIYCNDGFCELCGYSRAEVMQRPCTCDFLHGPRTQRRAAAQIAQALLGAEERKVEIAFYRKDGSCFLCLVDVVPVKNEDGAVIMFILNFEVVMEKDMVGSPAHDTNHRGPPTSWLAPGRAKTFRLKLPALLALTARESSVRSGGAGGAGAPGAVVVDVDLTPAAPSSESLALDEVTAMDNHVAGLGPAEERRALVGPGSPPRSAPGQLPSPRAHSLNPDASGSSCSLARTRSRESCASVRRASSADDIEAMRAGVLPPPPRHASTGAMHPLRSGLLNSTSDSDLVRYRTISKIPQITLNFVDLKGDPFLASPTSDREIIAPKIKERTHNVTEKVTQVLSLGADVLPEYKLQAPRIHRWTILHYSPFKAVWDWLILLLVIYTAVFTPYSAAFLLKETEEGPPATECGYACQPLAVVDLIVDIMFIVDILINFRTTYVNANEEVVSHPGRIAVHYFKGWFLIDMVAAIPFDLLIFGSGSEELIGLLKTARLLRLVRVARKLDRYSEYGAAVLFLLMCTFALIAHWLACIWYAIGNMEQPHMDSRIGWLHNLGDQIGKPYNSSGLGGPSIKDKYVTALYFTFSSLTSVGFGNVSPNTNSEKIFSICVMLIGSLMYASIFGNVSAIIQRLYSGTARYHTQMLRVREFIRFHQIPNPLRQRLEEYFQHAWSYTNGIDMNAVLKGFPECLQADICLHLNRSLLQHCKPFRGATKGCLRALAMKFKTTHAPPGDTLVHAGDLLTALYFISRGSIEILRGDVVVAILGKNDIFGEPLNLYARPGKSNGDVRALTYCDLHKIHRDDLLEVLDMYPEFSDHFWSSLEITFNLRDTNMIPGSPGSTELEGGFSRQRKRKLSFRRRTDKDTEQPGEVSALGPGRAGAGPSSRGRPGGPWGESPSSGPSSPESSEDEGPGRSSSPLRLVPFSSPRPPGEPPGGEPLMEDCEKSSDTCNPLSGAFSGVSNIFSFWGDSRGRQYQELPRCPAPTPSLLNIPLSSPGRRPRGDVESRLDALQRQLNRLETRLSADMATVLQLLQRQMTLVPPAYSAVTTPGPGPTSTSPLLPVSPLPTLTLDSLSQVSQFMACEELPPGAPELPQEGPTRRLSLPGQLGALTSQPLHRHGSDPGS
row,SMILES,"hERG current change (%, negative = inhibition) at 1uM"
1,Cc1cccn2c(=O)c3cc(C(=O)NCCN4CCOCC4)n(C)c3nc12,9.82%
2,CCOC(=O)[C@@H]1[C@H]2COc3cc(OC)ccc3[C@@H]2N2C(=O)N(c3ccc(Br)cc3)C(=O)[C@@]12C,5.83%
3,CCCCn1c(N)c(N(CCC(C)C)C(=O)c2ccc(C)c(S(=O)(=O)N3CCOCC3)c2)c(=O)[nH]c1=O,5.89%
4,CCCCN(CC)CCNC(=O)c1cn(-c2ccc(Cl)cc2)c(=O)c2ccccc12,-81.6%
5,COc1ccc(C(=O)Nc2ccccc2NC(=O)c2ccco2)cc1OC,-9.39%
6,CN(C)S(=O)(=O)N1CCN(c2ccc(Cl)cc2)CC1,5.65%
7,O=C(CN1CCN(S(=O)(=O)N2CCCCCC2)CC1)Nc1ccc(Br)cc1,-3.27%
8,CSc1oc(-c2cccs2)nc1S(=O)(=O)c1ccccc1,4.25%
9,COc1ccc2oc(=O)cc(CN3CCOCC3)c2c1,10.4%
10,O=C(Cc1cccs1)NCc1cccc(Cl)c1,9.08%
11,C/C(Cn1nc([N+](=O)[O-])cc1C)=N\NC(=O)COc1ccc(Cl)cc1Cl,-51.3%
12,CCOC(=O)NNC(=O)CCn1c2c(c3ccccc31)CCCC2,6.89%
13,COc1cc(/C=N/NC(=S)NCC2CCCO2)cc(OC)c1OC (stereo not drawn),0.431%
14,O=C1CC2(CCN(C(=O)c3ccccc3Cl)CC2)Oc2ccccc21,-27.6%
15,O=C(CCN1C(=O)C2C3CCC(C3)C2C1=O)Nc1cccc(Cl)c1 (stereo not drawn),4.67%
16,O=C(Cc1ccc(F)cc1)N1CCN(c2ccc([N+](=O)[O-])cc2)CC1,-45.8%
17,O=C(Cc1csc(-c2ccccc2)n1)NCc1ccc(F)cc1,4.14%
18,COc1ccc(C(=O)Nc2nc(N3C(=O)c4ccccc4C3=O)n(-c3ccccc3)n2)cc1,3.14%
19,CCN1CCCC1CN(Cc1cc2ccc(C)cc2[nH]c1=O)C(=S)Nc1ccc(OC)cc1 (stereo not drawn),21.4%
20,O=C(CCN1CCN(c2ccccc2)CC1)Nc1ccc(Cl)cc1,9.14%
21,CCn1cc(C2N3CC4(C)CN2CC(C)(C3)C4=O)c2ccccc21 (stereo not drawn),4.63%
22,COc1ccc(CN(C)CC2CCCN(CCc3ccc(F)cc3)C2)cc1OC (stereo not drawn),-8.47%

row,SMILES,"hERG current change (%, negative = inhibition) at 1uM"
1,Cc1ccc(S(=O)(=O)N/N=C/c2cc(Br)c(C)o2)cc1,8.23%
2,CC/C(=N\NC(=O)c1ccc(N2CCCC2=O)cc1)c1ccccc1,10.8%
3,CC(C)Cc1cc(CN2CCC(CO)(Cc3cccc(C(F)(F)F)c3)CC2)[nH]n1,-66%
4,Cc1ccc(C)c(NC(=S)N2CCN(CCO)CC2)c1,5.15%
5,O=C(COC(=O)/C=C/c1ccccc1F)Nc1nnc(-c2ccccc2)o1,7.16%
6,CC(C)=CCN1CCN(Cc2cccn2-c2ccccn2)CC1CCO (stereo not drawn),-19.9%
7,CNc1nc(SC)nc2ccccc12,16.4%
8,COc1ccc(C)cc1NC(=O)CCN1CCN(C/C=C/c2ccccc2)CC1,-70.9%
9,C=CCNC(=O)c1c(Cl)cccc1Cl,6.34%
10,CCOC(=O)C1CCN(C2CCN(C(=O)c3oc4c(C)c(C)ccc4c3C)CC2)CC1,-15.6%
11,Cc1oc(-c2ccc(Cl)cc2)nc1CN1CCCC(C(=O)N2CCN(C(=O)c3ccco3)CC2)C1 (stereo not drawn),-75.1%
12,O=C1C2CCCN2C(=O)N1CCCN1CCN(c2ccc([N+](=O)[O-])cc2)CC1 (stereo not drawn),-63.3%
13,O=S(=O)(c1ccc(Cl)cc1)N1CCN(C2CCN(Cc3ccccc3)CC2)CC1,-59%
14,CCC(C)[C@H](NC(=O)C1CC(=O)N(c2ccc3c(c2)OCO3)C1)C(=O)NC1CCCCC1 (stereo partly drawn),29.5%
15,CCOC(=O)C1(Cc2ccccc2)CCN(Cc2cccc3c2OCO3)CC1,1.36%
16,Cc1ccc(CCC(=O)Nc2ccccc2F)s1,4.84%
17,Cc1ncc(CSc2ccc(Cl)cc2)c(CO)c1O,12.9%
18,CSc1cccc(NC(=S)N(CCCN2CCCC2)Cc2cccs2)c1,-17.9%
19,COCCCN1C(=O)C(=O)/C(=C(/O)c2ccc(S(=O)(=O)N3CCOCC3)cc2)C1c1ccc(F)cc1 (stereo not drawn),6.04%
20,O=C(Nc1nc(-c2ccc3c(c2)OCCO3)cs1)C1CCCC1,8.23%
21,COC(=O)C1=C(c2cc3ccccc3o2)C[C@@H]2CC[C@H]1N2C(=O)N1CCCC1,7.5%
22,Cc1ccc(NC(=O)COc2ccc3oc4c(c3c2)CCCC4)nc1,2.88%

row,SMILES,"hERG current change (%, negative = inhibition) at 1uM"
1,CCn1c(=N)n(CC(O)COc2ccc(C)cc2)c2ccccc21.Cl (stereo not drawn),-16.8%
2,COCCCNC(=O)c1cc(C)nc2ccc(F)cc12,-1.73%
3,COc1cccc2sc(NN)nc12,0.731%
4,COCC(=O)N1CCC(Oc2ccc(C(=O)NCc3cnc(C)cn3)cc2)CC1,13%
5,COc1cccc(N2CCN(C(=O)c3nc4nc(C)cc(C)n4n3)CC2)c1,8.37%
6,Cc1ccc(N(CC(O)CN2CCOCC2)S(=O)(=O)c2ccc3ccccc3c2)cc1 (stereo not drawn),-55.6%
7,COc1ccc(/C=C/CN2CCC(n3nccc3NC(=O)C3CCCC3)CC2)cc1,-92.1%
8,CN1C[C@@H]2C[C@@H](c3cccn3-c3nccs3)N3CCC[C@@]23C1=O,1.26%
9,Cc1c(C#N)c2ccccc2n1CC(=O)NC(C)c1ccccc1 (stereo not drawn),4.94%
10,CCC(=O)N(Cc1ccc(C)cc1)Cc1cc2cc3c(cc2[nH]c1=O)OCO3,0.914%
11,COc1cc2cc(C(c3nnnn3C(C)(C)C)N3CCc4ccccc4C3)c(=O)[nH]c2cc1OC (stereo not drawn),-3.88%
12,c1cncc(COC2CCCN(Cc3nc(-c4cccs4)no3)C2)c1 (stereo not drawn),15.7%
13,COC(=O)C1=C(C(=O)OC)SC2(S1)C(C(=O)OC)=C(C(=O)OC)SC1=C2c2cc(C)cc(C)c2NC1(C)C,19.8%
14,Cc1c(=O)n(OCc2ccccc2)c2ccccc2[n+]1[O-],9.46%
15,O=c1cccccc1NN=C1CCCCCC1,14.1%
16,COc1ccc(NC(=O)CCN2CCN(S(=O)(=O)c3ccc(Cl)cc3)CC2)cc1,2.03%
17,O=C(Nc1ccc2oc(-c3ccncc3)nc2c1)c1ccccc1F,7.55%
18,c1csc(-c2nc(N3CCOCC3)c3ccccc3n2)c1,5.11%
19,CCOc1ccc(Br)cc1C1C(C(=O)OC)=C(N)Oc2cc(N(C)C)ccc21 (stereo not drawn),16.6%
20,COc1ccc(-n2cc(CNC3CCN(C)CC3)c(-c3cccc(F)c3)n2)cc1,-64.4%
21,COc1ccc(OCC(O)COc2ccc(C(=O)O)cc2)cc1 (stereo not drawn),8.21%
22,CCn1c(SCC(=O)Nc2ccc(C(C)=O)cc2)nc2nc3c(cc2c1=O)COC(C)(C)C3,14.1%

row,SMILES,"hERG current change (%, negative = inhibition) at 1uM"
1,CC(NC(=O)CSCc1ccc(Br)cc1)c1ccccc1 (stereo not drawn),9.08%
2,COc1ccc2[nH]c3c(=O)n(CCN4CCOCC4)cnc3c2c1,9.44%
3,Cc1ccc(NC(=O)CCN2CCN(C/C=C/c3ccccc3)CC2)cc1.Cl,-86.3%
4,Cc1ccc(NC(=O)CSCC(=O)Nc2ccc(S(=O)(=O)N3CCOCC3)cc2)cc1,11.4%
5,Cc1cc(C)c(-c2cc(C(F)(F)F)no2)c(=O)[nH]1,12.2%
6,Cc1cccc(OCC(O)Cn2c(=N)n(CCN3CCCCC3)c3ccccc32)c1.Cl (stereo not drawn),-59.8%
7,O=C(O)C(=O)O.OC1CCCN(CC(O)COC(c2ccc(F)cc2)c2ccc(F)cc2)C1 (stereo not drawn),-14.2%
8,COc1ccc(C(=O)C2CCCN(C3CSCCSC3)C2)c(OC)c1 (stereo not drawn),-4.62%
9,CC(Cc1ccccc1Sc1ccccc1)N(C)C.O=C(O)/C=C\C(=O)O (stereo not drawn),-60.6%
10,O=C(Nc1ccc(F)cc1)N1CCCC(c2nc3c(nnn3Cc3ccccc3Cl)c(=O)[nH]2)C1 (stereo not drawn),13.4%
11,Clc1cccc(CSc2nnc(-c3cccnc3)n2Cc2ccco2)c1,-61%
12,O=C(CN1C(=O)c2ccccc2C1=O)Nc1ccccc1C(=O)NC1CCCCCC1,6.73%
13,Cc1ccc(NC(=O)CSCC(=O)NCc2cccc(C(F)(F)F)c2)cc1,6.6%
14,Cc1ccc(-c2cc(C(=O)N3CCCc4ccccc43)no2)cc1,-75.5%
15,CCCCCCCCCCCCCCCC[n+]1cccc2ccccc21.[I-],-23%
16,COC(=O)c1cc(S(=O)(=O)NCC2CCN(Cc3ccc(Cl)cc3)CC2)c[nH]1,-59.6%
17,CCOC(=O)N1CCN(C(=O)Nc2ccc3nc(C)c(C)nc3c2)CC1,4.44%
18,O=C(c1ccc2c(c1)OCCO2)N1CCN(c2ccc([N+](=O)[O-])cc2)CC1,1.16%
19,COc1ccccc1N1CCN(C(=O)CCCN2C(=O)c3cccc4cccc(c34)C2=O)CC1.Cl,-89.5%
20,O=C(Nc1ccccc1N1CCOCC1)c1cccc([N+](=O)[O-])c1,2.37%
21,CC(C)C(NC(=O)c1ccccc1)c1nnc(SCC(=O)Nc2nccs2)n1C (stereo not drawn),15.7%
